p53ts 32C tox = cytotoxicity in p53ts cells at permissive temperature. AID 924. H1299-p53A138V at 32C, ATP luminescence viability, 24 h. hit rate 0.93% among 130,000. Potency, µM (top dose mostly 46.1 µM), for inactives: top-dose activity change, negative = cytotoxicity, most hits filed as cytotoxic;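 note: 0% = DMSO and -100% = full killing by reference compound; nearly all actives have a fitted effect of over 55% in size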
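Cells: H1299 p53ts (A138V), 600/well, pre-incubated 16–30 h at 37C. Cpd up to 46 uM, 24 h, 32C. Readout: ATPlite luminescence, 20 min RT. Normalization: DMSO vs tamoxifen 100 uM. AC50 by Hill equation.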
Imprint erasure = induces erasure of genomic imprints in mouse ES cells. hit rate 0.02% among 110,000. AID 1948. mouse ES Peg3-LacZ reporter, beta-gal luminescence, 40 h. Potency, µM (titrated, usually from 60.7 µM), for the others: at the highest dose activity change, positive = activation, usual class: activators
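Gelatin-coated wells received 300 freshly trypsinized female ES cells with a Peg3LacZ-Neo reporter on the maternal allele, then incubated 40 hours at 37C. BetaGlo was added for 5 minutes at room temperature before a single luminescence read.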
p53ts 39C kill = kills p53ts cells at the nonpermissive temperature; H1299-p53A138V viability at 39C, ATP luminescence, 24 h; hit rate 1.5% among 130,000; AID 902; Potency, µM (titrated, usually from 46.1 µM), inactives show at the top dose activity change, negative = cell killing, most hits filed as cytotoxic; note: % is set by controls: 0 for no effect and ±100 for the full control effect; nearly all actives have a fitted effect of over 55% in size
IkB sig inh = inhibitors of IkB signaling in ABC-DLBCL cells; AID 445; Potency, µM (titrated, usually from 57.1 µM), inactives show at the top dose IkBa stabilization activation; ABC-DLBCL IkBa-CBG/CBR dual luciferase ratio, 4 h; response scale: scaled: untreated 0%, proteasome inhibitor 100%; hit rate 0.04% among 110,000; active = well fitted curve in the direction sought with a large enough effect in the signal ratio, not every such curve was filed as active; inconclusive = small, poorly fitted or top-dose-only effect, or a change in a side signal; the % refers to the signal ratio;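 note: the direction sought is a rising ratio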
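Curves were fitted separately to fusion (green), unfused (red) and ratio luminescence, then classed by r2, magnitude and activity. Cells: OCI-Ly3, 4 h compound plus doxycycline at 37C; 10 uM MG-132 defined full response.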
* marks the source's active call; other numbers are inactive results; ? = inconclusive; . = not tested or not shown; ! = a repeat was not active; [ ] = another dose, or the depositor's remark. A selection: hits, their analogues and other compounds. The true share with any hit is near 1.7%. Unless noted, calls come from the whole dose curve; as a rule, active = well fitted curve in the direction sought with a large enough effect; inconclusive = small, poorly fitted or top-dose-only effect, or another doubt; inactive = no such curve, though single readings can be large; an effect the other way counts as inactive or inconclusive. Potency is the fitted concentration of half-maximal effect.

SMILES	p53ts 32C tox	Imprint erasure	p53ts 39C kill	IkB sig inh
COc1cccc(-c2cc(C(=O)N3CCN(c4ncccn4)CC3)c3ccccc3n2)c1	13µM*	-11%	?	?
CCOC(=O)c1cnc2ccc(OC)cc2c1Nc1cccc(C(C)=O)c1	4%	-11%[10.9 µM]	-11%	?
CCOc1ccccc1N1CC(c2nc3ccccc3n2CCCOc2ccc(OC)cc2)CC1=O (centres undefined)	?	-6%[10.9 µM]	?	?
O=C1c2ccccc2-c2cc([N+](=O)[O-])c([N+](=O)[O-])cc21	-21%[9.22 µM]	-40%[10.9 µM]	36%[9.22 µM]	4µM*
Cc1ccc(NC(=O)Cn2c(=O)n(Cc3ccco3)c(=O)c3ccc(C(=O)NC4CCCC4)cc32)c(C)c1	-27%	-12%[10.9 µM]	13µM*	-1%
COc1ccccc1CNC(=O)c1ccc(CSc2nc3ccncc3n2Cc2ccccc2C)cc1	13%	-17%[10.9 µM]	-9%	?
CCOC(=O)c1cccc(NC(=O)c2cc3cc4ccc(C)cc4nc3s2)c1	-5%	-11%[10.9 µM]	10µM*	?
COc1ccc(C(=O)COC(=O)c2cccc(NC(=O)c3ccc(OC)c(OC)c3)c2)cc1	?	-75%[10.9 µM]	16µM*	?
CC(C)c1ccc(NS(=O)(=O)c2ccc3nc(-c4ccccc4)[nH]c3c2)cc1	?	-12%[10.9 µM]	20µM*	?
CCOc1ccc(-c2cc(C(=O)NCCc3ccc(Cl)cc3)c3ccccc3n2)cc1	-27%	-17%[10.9 µM]	?	1%
CN1CCc2cccc3c2[C@@H]1Cc1ccc(O)c(O)c1-3	32µM*!	-23%	10µM*!	-1%[11.4 µM]
CCOC(=O)c1c(S(=O)(=O)N2CCC(C(=O)Nc3ccc(OCC)cc3)CC2)c(C)n(C)c1C	2%	5%[10.9 µM]	?	-2%
O=C1c2ccccc2C(=O)c2c(Nc3cc4c5c(ccc6c7ccc8c9c(cc(Nc%10cccc%11c%10C(=O)c%10ccccc%10C%11=O)c(c3c56)c97)-c3ccccc3C8=O)C(=O)c3ccccc3-4)cccc21	3%[9.22 µM]	-1%[10.9 µM]	8%[9.22 µM]	0%[11.4 µM]
Cc1cc(C)c(S(=O)(=O)Nc2ccc(-c3ccc(N4CCCCC4)nn3)cc2)c(C)c1	?	-16%[10.9 µM]	7.9µM*	?
COc1ccc(C(=O)Nc2cccc(OC)c2)cc1	10µM*	-92%	13µM*	?
Cc1nn(C(C)C(=O)NC2CCC(C)CC2)c(=O)c2c1sc1ccccc12 (centres undefined)	11µM*	-30%[10.9 µM]	10µM*	?
Cc1ccc(C)c(N2CCN(CCCNC(=O)c3ccc4nc(N5CCC(C)CC5)sc4c3)CC2)c1	-6%	-19%[10.9 µM]	13µM*	?
O=C(CSc1c2c(nc3ccc(Cl)cc13)CCCC2)N1CCN(C(=O)c2ccco2)CC1	?	-29%	6.3µM*	?
c1ccc(-c2nnc3sc(-c4ccncc4)nn23)cc1	8%	-11%	4%	-3%
COc1ccc(OCC(=O)Nc2ccc3c(c2)nc2n3CCSC2)cc1	-4%	4%	-12%	0%
O=C(Nn1cnnc1)c1cc(-c2ccccn2)nc2ccccc12	-25%	-3%	-17%	3%
CC(C)c1nnc(NC(=O)c2nc(SCc3ccc(F)cc3)ncc2Cl)s1	-3%	-11%[10.9 µM]	-20%	6%
N.N.N.N.N.N.N.N.N.N.N.N.N.N.O.O.[Cl-].[Cl-].[Cl-].[Cl-].[Cl-].[Cl-].[Ru].[Ru].[Ru]	.	-19%	.	.
CN(C)c1ccc(N=Nc2ccccc2C(=O)OCC(=O)N(C)c2ccccc2)cc1	10µM*	.	?	.
COc1ccc(/C=N/NC(=O)c2cc(-c3ccc(Cl)cc3)n[nH]2)cc1OC	-26%	.	-23%	.
SMILES	p53ts 32C tox	Imprint erasure	p53ts 39C kill	IkB sig inh
O=C(Nc1ccc2c(c1)OCCO2)NC1CCCCC1	7.9µM*	-61%	10µM*	?
COc1cccc(NC2CC(=O)N(CCc3ccccc3)C2=O)c1 (centres undefined)	9%	-14%	1%	1%
CCc1ccc(-c2cn3nc(CC)sc3n2)cc1	13µM*	-12%[10.9 µM]	6.3µM*	73%
CC(=O)N1CCc2cc(Br)cc(S(=O)(=O)CCC(=O)N3CCN(c4ccc(F)cc4)CC3)c21	-2%	6%[10.9 µM]	10%	2%
COC(=O)Cc1c(C)nc2nc(-c3ccc(C)cc3)[nH]n2c1=O	10µM*	-19%[10.9 µM]	?	?
CN=c1scc(C)n1/N=C/c1ccc2c(c1)OCO2	5µM*	-85%	5µM*	?
CCN(CCCNC(=O)c1cc2c(=O)n(C)c3ccccc3c2s1)Cc1ccccc1	1%	-7%[10.9 µM]	13µM*	?
O=C(CC(c1ccccc1)c1cc(Br)ccc1O)NCCN1CCOCC1 (centres undefined)	1%	-7%	8%	4%
N#Cc1c(/N=C/c2cccs2)sc2c1CCCCC2	7.9µM*	-56%	10µM*	6%
O=C(Nc1cccc(F)c1)N1CC[C@@]2(CCCN(C(=O)c3ccncc3)C2)C1	-4%	.	-4%	2%[11.4 µM]
COCc1nnc(NC(=O)c2cccs2)s1	-15%	-22%	-9%	4%
COc1ccc(C(=O)Nc2ccc(OC)c(OC)c2)cc1	?	-54%	?	0%
c1ccc(-c2cn3nc(-c4ccccc4)sc3n2)cc1	1µM*	1%	?	?
COc1cc(C(=O)OCC(=O)c2cc(C)n(C)c2C)cc(OC)c1OC	3%	-6%	-6%	2%
COc1ccccc1CNc1nc(-c2ccc(C(=O)N(C)C)cc2)nc2ccccc12	1%	-26%	-10%	-4%[11.4 µM]
COc1cc(OC)c(NC(=O)CCCn2nc(C)c3sc4ccccc4c3c2=O)cc1Cl	-26%	-22%[10.9 µM]	13µM*	0%
Cc1ccc(C)c(N2CCN(CCCNC(=O)c3cnn(-c4ccc(F)cc4)c3C3CCN(C(=O)OC(C)(C)C)CC3)CC2)c1	?	-5%[10.9 µM]	25µM*	?
O=C(Cc1cccs1)NC1CC(=O)N(c2ccc(F)cc2)C1 (centres undefined)	-2%	1%[10.9 µM]	-9%	?
Cc1ccc(-n2ncc(C(=O)NCCN3CCC(Cc4ccccc4)CC3)c2C2CCN(C(=O)OC(C)(C)C)CC2)cc1	?	-24%[10.9 µM]	7.9µM*	?
CCOC(=O)c1ccc2c(c1)N(Cc1ccc(F)cc1Cl)C(=O)c1ccccc1S2(=O)=O	8%	-2%[10.9 µM]	14%	-1%
Cc1cc(N2CCN(C(c3ccccc3)c3ccccc3)CC2)n2ncnc2n1	12%	-44%	8%	2%
O=C(Nc1ccc2c(c1)OCCO2)c1ccco1	16µM*	-87%	13µM*	3%
COc1cc(/C=N/O)ccc1OCc1ccc(C(=O)O)cc1	8.9µM*	.	8.9µM*	.
Cc1ccc(NC(=O)CSc2nc3nccnc3c(=O)n2CCc2c[nH]c3ccccc23)cc1C	8%	8%[10.9 µM]	-7%	0%
COc1cccc(C(=O)Nc2cccc(NC(C)=O)c2)c1	-14%	-48%	-3%	19%
SMILES	p53ts 32C tox	Imprint erasure	p53ts 39C kill	IkB sig inh
O=C(Nc1ccc(N2CCN(C(=O)c3ccco3)CC2)c(Cl)c1)c1cc2ccccc2o1	13µM*	-36%	?	-9%
COCCn1c(=O)c(-c2cccc(C#N)c2)nc2cnc(Oc3ccc(OC)cc3)nc21	0%	-16%	-11%	10%[11.4 µM]
CC(C)OCCCN1C(=O)c2[nH]nc(-c3ccccc3O)c2C1c1cccc(OCc2ccccc2)c1 (centres undefined)	?	-11%[10.9 µM]	?	?
CCc1cccc(NC(=O)c2oc3ccc4c(c3c2C)C(=O)CC(C)(C)O4)c1	?	-26%[10.9 µM]	6.3µM*	-3%
COc1cccc(CNc2cc(C)nc3nc(-c4ccc(C)cc4)nn23)c1	?	-14%[10.9 µM]	7.9µM*	?
CCC(=O)Nc1cccc(-c2cn3ccsc3n2)c1	-15%	-8%	-16%	0%

High-throughput results: PubChem BioAssay, National Center for Advancing Translational Sciences (NCATS)
